The campaign covered roughly 69,000 compounds. About 8,600 (12%) showed an effect of 50% or more. Only a selection was taken, and strong results are over-represented in it overall.
Tested on: Plasmodium berghei
Assay: Screen against P. berghei liver stage (PbLuc), transformed with Luciferase, at 10uM
Format: functional, HepG2
Settings: tested at 10 uM

Row | Compound | INHIBITION [%]
1 | O=S(=O)(c1cc(F)ccc1F)n1cc(Cl)cn1 | 48.8
2 | O=C1NCC2(CCCN(C(=O)c3c[nH]nc3-c3cccs3)C2)O1 (stereo not given) | 6.29
3 | CC(C)N1CCC(Cc2cc(-c3ccccc3C(=O)O)ncn2)CC1 | 18.8
4 | Cc1cc(CN2CCN(C(=O)NCc3ccoc3)CC2)no1 | -7.35
5 | CNC(=O)NC(=O)CN1CCC(c2c[nH]c3ccc(OC)cc23)CC1 | 15.1
6 | c1cc(CN2CCc3nc(N4CCOCC4)nc(NC4CC4)c3C2)co1 | -15.3
7 | c1nc2n(c1CN1CCCC1)CCN(C1CCOCC1)CC2 | 80
8 | Nc1nc2c(c(NCc3nc(-c4ccncc4)n[nH]3)n1)CCCC2 | -97.2
9 | COc1ccc(F)cc1C(=O)C1CCCN(Cc2cnc(C)s2)C1 (stereo not given) | 47.2
10 | Cc1ccoc1C(=O)NCCOc1ccc(C(F)(F)F)cn1 | 31.7
11 | CCOc1ccc(-n2nc(C)c(CC(C)=O)c2C)cc1C(N)=O | 52.8
12 | CN(C)Cc1ccc(CNC(=O)NCC2(C)CCCS2)cc1 (stereo not given) | 49.3
13 | O=C(c1csc(C2CC2)n1)N1CCCC1Cn1cccn1 (stereo not given) | 1.78
14 | Cc1ccc(N(CCC#N)C(=O)CCc2cccnc2)cc1C | 11.9
15 | COCCN1CCCC(CCCc2ccccn2)(C(N)=O)C1 (stereo not given) | -58.7
16 | NC(=O)c1cnc2n1CCN(C(=O)c1ccc(-c3cc[nH]n3)cc1)C2 | 11.7
17 | N#Cc1ccc(N2CCC3(CC2)CC(OCc2cccnc2)CO3)cc1 (stereo not given) | 58.5
18 | Cc1cc(C[C@@H]2CCC[C@H]2NCc2ccccc2F)on1 | 75.3
19 | Cc1nc(C(F)(F)F)nc(N2CCC(O)(C(=O)O)CC2)c1C | 24.4
20 | COc1ccccc1-c1nccnc1C1CCN(C(C)=O)CC1 | 10
21 | CC(C)[C@]1(O)CN(C(=O)CNC(N)=O)C[C@H]1C | 39.9
22 | N[C@H]1CCCN(S(=O)(=O)c2ccc(C(=O)NCC(F)F)cc2)C1 | 66.1
23 | CC(C)CCn1[nH]c(CNc2ccc(Cl)cc2)nc1=O | 40
24 | c1cncc(CN2CCc3ncnc(C4CC4)c3CC2)c1 | 6.72

Row | Compound | INHIBITION [%]
25 | CC(C)c1nc(CN2CCCC(Cn3cncn3)C2)cs1 (stereo not given) | 31.2
26 | CCCn1ncc(-c2ccnc(N[C@@H]3C[C@H]4CC[C@@H]3C4)n2)c1C | 49.9
27 | Cn1c(=O)oc2cc(S(=O)(=O)N3CCCCC3)c(Cl)cc21 | 30
28 | CCc1ncc(C(=O)NCCN(C)S(C)(=O)=O)cn1 | 43.2
29 | O=C(Cc1ccccn1)N1CCN2C[C@H](OCCN3CCCC3)C[C@H]2C1 | 68.4
30 | CN(C)C(=O)c1cn[nH]c1C1(C)CCCN(Cc2ccccn2)C1 (stereo not given) | 40
31 | CCc1nc(CC(=O)N2CCn3c(CC)nnc3C2)cs1 | -12.33
32 | O=C1CC2(CCN(Cc3ccco3)C2)CN1c1ccc2c(c1)OCO2 (stereo not given) | 78.8
33 | CN1[C@@H](C(=O)NCC2CC2)C[C@H]2CN(Cc3ccsc3)C[C@H]21 | -14.7
34 | Cc1ccc(CN2CCOC3(COCCN(C(C)C)C3)C2)o1 (stereo not given) | 43
35 | Cc1nnc(N2C[C@@H](OCCCn3cccn3)[C@H]3OCCC[C@H]32)s1 | 50.1
36 | CN1CCN(C(=O)c2ncn3c2CN(C)S(=O)(=O)c2ccccc2-3)CC1 | -79.8
37 | CN(C)CCN1CCCC12CCN(C(=O)c1cnccn1)CC2 | 24.9
38 | Cc1nn(C)c(Cl)c1C1CCCN1C(=O)c1ccc(O)nc1 (stereo not given) | 48.1
39 | Cn1ccc(NC(=O)Cc2cccc(F)c2)n1 | -74.2
40 | COc1ccc(Cl)cc1CS(=O)(=O)Cc1noc(C)n1 | 34.7
41 | Clc1ccc(OCCCN2CCN(c3cnccn3)CC2)cc1 | 54.4
42 | Cn1nc2c(c1NC(=O)c1ccc(C3CCCN3C3CCC3)s1)CCC2 (stereo not given) | 15.4
43 | Cc1cc(CNC(=O)Nc2cccc(COCCOC(C)C)c2)no1 | 29.5
44 | O=c1[nH]c2ccc(S(=O)(=O)N(CCO)Cc3ccncc3)cc2[nH]1 | 17.5
45 | CC(C)=CCCC(C)CN1CCC(n2cc(CO)nn2)CC1 (stereo not given) | -109
46 | O=C(c1nc2c(o1)CN(CC1CC1)C2)N1CCCC1 | 18.5
47 | Cn1nc(COc2cccnc2)c2c1CCN(c1cnccn1)C2 | 53.5
48 | Cc1cc(F)cc(CN2CCCn3nc(CNS(C)(=O)=O)cc3C2)c1 | 24.9

Row | Compound | INHIBITION [%]
49 | CC(C)Nc1nc2c(cc1C(=O)NCC1CC1)CCN(CC1CC1)CC2 | 71.4
50 | CNc1cncc(C2CCCN2S(=O)(=O)c2ccc(F)cc2)n1 (stereo not given) | 35.2
51 | O=C1NCCN1C1CCN(Cc2nc(-c3ccoc3)no2)CC1 | 17
52 | CN(C)CCN1CC2(CCCN(c3ncc(Cl)cc3F)C2)CCC1=O (stereo not given) | 37.7
53 | CCS(=O)(=O)N1C[C@@H](C(=O)NC(C)C)[C@@]2(Cc3ccccc3C(=O)N2)C1 | -8.31
54 | O=C(CCn1ccnc1)N1C[C@@H](O)[C@H](Oc2cccc(F)c2)C1 | -31
55 | CN(CC(=O)N1CCCCC1Cn1cccn1)Cc1ccccc1 (stereo not given) | 23.5
56 | O=C(NS(=O)(=O)Cc1ccc(F)cc1)C1CCOc2ccccc21 (stereo not given) | 50.7
57 | CNC(=O)N1CCCCC1CCNS(C)(=O)=O (stereo not given) | -2.48
58 | O=C(Cc1cccnc1)NC1CCCN(CCCc2ccccc2)C1 (stereo not given) | 8.99
59 | O=C(CC1CCc2ccccc21)N1CCC(O)(c2cccnc2)CC1 (stereo not given) | 6.83
60 | Cc1csc2c(C3CCCN(C(=O)CCn4cncn4)C3)nc(C)n12 (stereo not given) | 5.34
61 | CSc1ccccc1CN1C[C@H]2CC[C@@H](C1)N(CC1CC1)C2=O | 28.3
62 | CC[C@@H](C)[C@H](NC(=O)CCn1cc(C(C)=O)c2ccccc21)C(=O)O | -27
63 | Cc1nn(C)c2ncnc(N3CCCC(OCc4ccccn4)C3)c12 (stereo not given) | -46.6
64 | O=C(NC1CC1)C1CCN(c2nc3nc[nH]c(=O)c3s2)CC1 | 50.2
65 | CC(C)N1C(=O)CC(N2CCN(c3ccc(F)cc3)CC2)C1=O (stereo not given) | 14.3
66 | Cn1cc(C2CCCN2C(=O)c2ccc(OCC3CC3)nc2)cn1 (stereo not given) | -27
67 | CC(O)CCN(C)C(=O)Nc1cc(F)cc(Br)c1 (stereo not given) | 42.6
68 | Cc1ccc(CN2CCCC3(CCC(=O)N3)CC2)s1 (stereo not given) | -19.6
69 | CC1(C)CC(=O)c2cnc3nc(N4CCOCC4)nc(O)c3c2C1 | -42.5
70 | Cc1cnn(CCNCc2nnc(-c3ccc(F)cc3)o2)c1 | -35.7
